PubChem BioAssay AID1053144 (Broad Institute, 2014)
In all, about 3,400 compounds went through this assay and about 160 (4.7%) were called active.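 Rule for the calls: active = fitted curve reaches 30% activation at a concentration no higher than the top valid tested dose, luminescence rising; inconclusive = no clear call, values can overlap the other calls; inactive = signal moving opposite to the expected increase, plus the rest.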 Only a sample is shown. Results with a measured potency or affinity are listed apart.

assay: Wnt/beta-catenin signaling activators, dose response, cell-based, iPS-derived NPC, luciferase, Wnt3a, cherry-pick (AID 1053144); settings: NPC TCF/LEF luciferase reporter, Wnt3a EC25, 24 h; series mostly up to 26 µM; activation: at the top concentration;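 note: Wnt3a stimulus is conditioned medium from Wnt3a-transfected mouse L cells at 5% in well; 0% = neutral control wells and 100% = CHIR-99021 positive control wells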

activation, inactive:
Nc1c(-c2cccc(Cl)c2)cnc2c(-c3ccccc3)cnn12 4.5%
O=C(NN=Cc1ccc2c(c1)OCO2)c1ccccc1 18.2%
Cc1occc1C(=O)N/N=C/c1ccc2c(c1)OCO2 2.18%
CCOC(=O)c1ccc(NC(=O)N(CC)CC)cc1 11.7%
CCOC(=O)c1ccc(-c2ccc(C=O)o2)cc1 7.08%
O=C(Nc1ccc2c(c1)OCCO2)c1cncc(Br)c1 6.75%
C=CCn1c(C)cc(C(=O)CSc2nc3ccccc3o2)c1C 2.6%
COc1cc(C2C3=C(CC(C)(C)CC3=O)Nc3c2c(=O)[nH]c(=O)n3Cc2ccccc2)ccc1O (stereo not drawn) 3.49%
O=C(c1ccc(Br)cc1)c1coc2ccc(O)cc12 18.8%
CC(=O)Oc1ccc2occ(C(=O)c3cccs3)c2c1 17.3%
COc1ccc(C(=O)NN/C(=N/S(=O)(=O)c2ccc(C)cc2)c2ccccc2)cc1 7.8%
Cc1[nH]c2ccc(F)cc2c1CCN1C(=O)OC(C)(C)C1(C)O (stereo not drawn) 5.62%
COc1ccc(C(=O)O/N=C(\N)c2ccccc2)cc1OC 11.8%
COc1cc(/C=C/C(=O)N2CCC=CC2=O)cc(OC)c1OC -6.11%
Oc1ccc(-c2cn3ccccc3n2)cc1 23.2%
CC(=O)Nc1ccccc1OCC(=O)c1ccc2c(c1)OCO2 9.06%
Clc1ccccc1/C=C/c1nc(-c2cccnc2)no1 6.34%
C(=C\c1nc(-c2ccncc2)no1)/c1ccccc1 9.12%
COc1ccc2[nH]cc(/C=C/C(=O)c3ccccc3)c2c1 20.3%
Cc1ccc(NC(=O)C(=O)c2c[nH]c3ccccc23)cc1 9.92%
Cc1cccc2cc(/C=N/Nc3ccc(C(=O)O)cc3)c(Cl)nc12 8.76%
Brc1ccccc1-n1nnc(-c2cnc3ccccc3c2)n1 3.75%
COc1ccc(C(=O)Nc2cc(C)on2)cc1 4.98%
COc1ccc(-c2ccc(SCC(=O)Nc3nnc(C)s3)nn2)cc1 3.75%
O=C(COc1ccc2c(c1)CCC2)N1CCc2ccccc21 16.6%
O=C(COc1ccc([N+](=O)[O-])cc1Cl)N1CCc2ccccc21 5.95%
O=C(Nc1ccccn1)C(=O)Nc1ccccn1 7.92%
O=C(Nc1ccccc1O)c1csc2c1CCCC2 6.88%
Cc1cc(SCC(=O)c2ccc(Cl)cc2)nc(=O)[nH]1 8.19%
O=C(Nc1nc(-c2ccccn2)cs1)C12CC3CC(CC(O)(C3)C1)C2 8.62%
CCC(C)NC(=O)c1cc(-c2ccc3c(c2)OCO3)on1 (stereo not drawn) 13.7%
c1ccc(N=NC2=NN(c3ccccc3)CS2)cc1 11.2%
O=c1c(N=Nc2ccccc2)c[nH]n1-c1ccccc1 14.2%
CCc1ccc(C(=O)CCC(=O)Nc2ccc(OC)c(S(=O)(=O)N3CCCCC3)c2)cc1 5.78%
CCOc1ccccc1-n1nnnc1SCC(=O)O 0.553%
Cc1c(CC(=O)N[C@H](C(=O)O)C(C)C)c(=O)oc2cc3c(cc12)CCC(C)(C)O3 5.83%
Cn1cccc1-c1nc2ccc(NC(=O)c3ccco3)cc2[nH]1 11.8%
O=C(Nc1ccc2nc(-c3ccco3)[nH]c2c1)c1ccco1 12.9%
O=C(Nc1ccc2c(c1)Cc1ccccc1-2)c1ccccc1F 6.96%
CCOC(=O)C1CCCN(C(=O)CCc2nnc(-c3ccc(C(C)=O)s3)o2)C1 (stereo not drawn) 10.3%
Cc1ccc(C)c(N2CCN(C(=O)CCc3nc(-c4ccccc4C(F)(F)F)no3)CC2)c1 12.2%
Cc1ccc(OCc2cc(C(=O)N3CCN(c4ccccc4)CC3)no2)cc1C 15.5%
CC(=O)Nc1cccc(NC(=O)c2cc3ccccc3o2)c1 7.51%
CC(C)(C)C(=O)Nc1ccc(C(=O)Nc2cccnc2)cc1 4.16%
COc1cccc(/C=C/c2ccc3cccc(O)c3n2)c1OC 6.83%
COc1cc(/C=C/c2ccc3cccc(O)c3n2)cc(Cl)c1OC 2.28%
COc1cc(/C=C/C(=O)OCC(=O)NCCc2ccccc2)cc(OC)c1OC 1.5%
Oc1ccc(Cl)cc1C=NN1CCCCCC1 5.75%
CCN1CCN(C(=O)c2ccc(-c3nc4ccccc4s3)s2)CC1 6.07%
COc1ccc(-c2nc3ccccc3s2)cc1NC(C)=O 8.89%
CN(CCO)c1c2c(nc3cc(-c4cccc(F)c4)nn13)CCCC2 4.94%
O=C(c1ccccc1)c1nnc(-c2ccccc2F)o1 3.17%
O=[N+]([O-])c1cccc(C2=NC(c3ccccc3)CO2)c1 (stereo not drawn) 5.82%
O=C(c1cc(-c2cccc(O)c2)on1)N1CCOCC1 0.173%
O=C(c1cc(-c2cccc(O)c2)on1)N1CCCCC1 5.31%
Cc1cc(=O)oc2cc(OCC(=O)Nc3nccs3)ccc12 5.74%
Cn1cccc1/C=C1\SC(=O)N(c2ccccc2)C1=O 6.73%
CCn1cc(S(=O)(=O)CC(=O)Nc2ccc3c(c2)OCO3)c2ccccc21 1.02%
CC(=O)Oc1ccc(-c2csc(Nc3ccccn3)n2)cc1 6.84%
CC(=O)c1sc(NC(=O)c2ccc3c(c2)OCO3)nc1C 5.81%
CC(C)NC(=O)N1CCCN(c2nc3ccc(Cl)cc3s2)CC1 0.108%
Cc1ccc2c(c1)COc1c3ccc(C(=O)NCCO)cc3nn1-2 9.09%
C[C@@H](CO)NC(=O)c1ccc2c3n(nc2c1)-c1ccc(Cl)cc1CO3 13.9%
CC(C)NC(=O)c1ccc2c3n(nc2c1)-c1ccc(Cl)cc1CO3 17.6%
Cc1ccc2c(c1)COc1c3ccc(C(=O)NC(C)C)cc3nn1-2 10.5%
C=CCNC(=O)c1ccc2c3n(nc2c1)-c1ccc(C)cc1CO3 15.7%
O=C(NCCO)c1ccc2c3n(nc2c1)-c1ccccc1CO3 7.92%
O=C(c1ccco1)N1CCN(c2ccc(N3CCCCC3)nn2)CC1 7.55%
c1cn2c(Nc3ccc4c(c3)OCCO4)c(-c3ccc(N4CCOCC4)cc3)nc2cn1 9.24%
Cc1nn(C(=O)c2cccs2)c(N)c1-c1ccccc1 11.2%
O=C(/C=C/c1ccc([N+](=O)[O-])cc1)Nc1cccnc1 10.1%
COc1ccc(OC)c(NC(=O)CSc2nnc(C3CCCCC3)n2-c2ccccc2)c1 0.506%
O=C(OCC(=O)N1CCOCC1)c1ccc2ccccc2c1O 9.5%
O=C(COc1ccc2ccccc2c1)N1CCCC1 7.07%
O=C(Nc1ccc(C(=O)c2ccccc2)cc1)c1ccccc1 6.68%
O=C(Nc1ccc(-c2cn3ccsc3n2)cc1)C1CC1 8.33%
O=c1c2cc(-c3ccccc3)sc2nc2n1CCC2 9.92%
CCOC(=O)c1sc2nc(-c3cccnc3)ccc2c1N 14.6%
CC(C)c1[nH]nc2c1C(C1C=CCCC1)C(C#N)=C(N)O2 (stereo not drawn) 9.36%
COc1ccc2cc(CCNC(=O)c3ccco3)c(=O)[nH]c2c1 17.9%
CCCNC(=O)c1oc2ccc3c(c2c1C)C(=O)CC(C)(C)O3 10.9%
CCCNC(=O)c1cc(-c2ccc3c(c2)OCO3)on1 7.07%
Cc1cccn2cc(-c3ccc(F)cc3)nc12 20%
c1ccc(-c2ccc3ccccc3n2)cc1 15%
COc1cc2ccc(-c3ccc4ccccc4n3)cc2cc1OC 12.8%
Cc1occc1C(=O)NNC(=O)c1ccccc1F 3.75%
CCCCNc1c(-c2ccc(-c3cccc(Cl)c3)cc2)nc2ccccn12 -4.29%
COc1ccc(C)cc1NC(=O)CSc1nnnn1Cc1ccccc1 2.28%
COC(=O)c1cc2c(s1)-c1ccc(OC)cc1CC2 10%
COCCNC(=O)c1cc2sc3ccccc3c2s1 8.53%
CCC1CCC(NC(=O)Nc2cccc(OC)c2)CC1 (stereo not drawn) 7.93%
Oc1ccc(-c2cnc3ccccc3n2)cc1 9.09%
Cc1cc2ncc(-c3ccccc3)nc2cc1C 4.06%
CCC(=O)n1nc(-c2ccc(Cl)cc2)nc1SC 8.35%
CCCCC12CN3CCN(CC(C3)/C1=N\NC(=O)c1ccccc1N)C2 1.36%
CN(C)c1cccc(-c2csc(N3CCC(C(N)=O)CC3)n2)c1 10.6%
Cc1ccc(C(=O)COC(=O)c2cccc(O)c2)s1 4.71%
Cn1cccc1C(=O)OCC(=O)c1ccc(Br)s1 11.6%
CCOc1ccc(N2C(=O)CC(SCCN)C2=O)cc1 (stereo not drawn) 5.05%
O=C(Nc1ccccc1)C1=C[C@@H](C2CC2)C[C@@H](OCc2ccc(CO)cc2)O1 6.41%
O=C1c2ccccc2C(=O)C1c1ccnc2ccccc12 3.26%
O=C1/C(=C/c2ccc(O)cc2)COc2ccccc21 -0.294%
O=C(Nc1nccs1)c1c(O)c2c([nH]c1=O)CCCC2 10.9%
O=C(Nc1ccc2ccccc2c1)c1cccc(F)c1 13.7%
Cc1ccc2cc(NC(=O)c3ccccc3)ccc2n1 4.37%
COc1cccc(-c2nc(-c3ccccn3)no2)c1OC 8.51%
CN(C(=O)c1cc2c(=O)n3ccccc3nc2n1C)C1CCCCC1 15.1%
Brc1ccc(-c2nc(-c3ccccc3)no2)o1 6.82%
Brc1ccc(-c2noc(-c3ccccc3)n2)o1 4.42%
O=C(c1ccc(-c2ccccc2Cl)o1)N1CCCCCCC1 7.93%
O=C(c1ccc(-c2cccc(Cl)c2Cl)o1)N1CCOCC1 12.7%
CC(C)(C)c1ccc(OCc2ccc(C(=O)NCc3cccnc3)o2)cc1 5.47%
O=c1ncn(-c2cccc(Cl)c2)c2ccccc12 1.23%
O=C(Nc1nccs1)c1ccc(N2CCOCC2)c([N+](=O)[O-])c1 14.1%
Cc1occc1C(=O)N/N=C/C(Br)=C\c1ccccc1 13.2%
O=C(N/N=C/c1cccc(OCc2ccccc2)c1)c1cccs1 4.1%
COc1ccc(CN2C(=O)C(C)S/C2=N/N=C/c2ccco2)cc1 (stereo not drawn) 10.9%
CCCc1cc(C(=O)NC2CCCCC2)no1 18.1%
O=C(Nc1nc2cc3c(cc2s1)OCCO3)c1cccs1 0.063%
CC(=O)Nc1nc2cc3c(cc2s1)OCCO3 9.37%
Cc1c(C(=O)Nc2ccc(Br)cc2)cnn1C 17.6%
Nc1nc(N)nc(-c2cccc(Br)c2)n1 12.6%
Cc1ccc(F)c(CNC(=O)C2(C)CCCN2C(=O)C(C)C)c1F (stereo not drawn) 0.12%
